The source of these data is PubChem BioAssay (NCI).

Molecules are shown by their SMILES. About 83,000 compounds went through this panel and 20% of them were active in at least one assay; those are over-represented in the sample as a whole.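 Single-concentration screen, 48 h exposure, 96-well plates. Endpoint: percent growth. Below 10 = active.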 Unmarked numbers belong to inactive results. Activity calls are given as the source filed them.

Among the test systems are SK-MEL-2 melanoma; EKVX NSCLC; SN12C renal; UO-31 renal; TK-10 renal; ACHN renal; CAKI-1 renal; A498 renal; CCRF-CEM leukemia; MOLT-4 leukemia; RPMI-8226 leukemia; OVCAR-8 ovarian; OVCAR-5 ovarian; OVCAR-4 ovarian; SK-OV-3 ovarian; HS 578T breast; NCI/ADR-RES ovarian; IGROV1 ovarian; OVCAR-3 ovarian.
Test in all cases: NCI-60 one-dose screen, 48 h (100 = growth as untreated, 0 = no growth, -100 = all killed)
Details in all cases: 10 µM unless noted

Turning to `CCOP(=O)(OCC)C1CP(=O)(c2ccccc2)CC(C)=C1Cl` (stereo not given), the growth in the test with SK-MEL-2 melanoma is 102%; in the test with EKVX NSCLC, 107%; in the test on SN12C renal, 96%; with UO-31 renal, 68.1%; in the test with TK-10 renal, 77.1%; with ACHN renal, 109%. For the same molecule, the growth in the test on CAKI-1 renal was 108%; with A498 renal, 111%; with CCRF-CEM leukemia, -90.6% (active); in the test with MOLT-4 leukemia it was 93%; in the test with RPMI-8226 leukemia it was 69.6%; in the test on OVCAR-8 ovarian it was 85.7%. In addition, the growth was 97.8% in the test with OVCAR-5 ovarian; 107% in the test with OVCAR-4 ovarian; 127% in the test on SK-OV-3 ovarian; 112% in the test on HS 578T breast; 93.5% with NCI/ADR-RES ovarian.
Turning to `N#C/C(=C\c1ccc(-c2ccccc2F)o1)c1nc(-c2ccco2)cs1`, the growth in the test with SK-MEL-2 melanoma was 96.5%; in the test on EKVX NSCLC, 67%; in the test on SN12C renal, 96.7%; in the test on UO-31 renal, 68.8%; in the test with TK-10 renal, 65.2%; with ACHN renal, 90.4%. For the same molecule, the growth in the test with CAKI-1 renal was 56.8%; in the test with A498 renal it was 66.9%; in the test with CCRF-CEM leukemia it was 95%; in the test on MOLT-4 leukemia it was 91.9%; in the test on RPMI-8226 leukemia, 80.3%; in the test with OVCAR-8 ovarian, 94.2%. Besides, the growth was 78.2% with OVCAR-5 ovarian; 19.6% with OVCAR-4 ovarian; 92.6% in the test with SK-OV-3 ovarian; 59.9% with IGROV1 ovarian; 98.5% in the test on HS 578T breast; 106% with NCI/ADR-RES ovarian.
As to `CCN(CC)S(=O)(=O)c1cccc(-c2ccc3c(NC(=O)C4CC4)n[nH]c3c2)c1`, the growth was -16.9% [6.25 µM] (active) with SK-MEL-2 melanoma; 27.5% [6.25 µM] in the test on EKVX NSCLC; 38.8% [6.25 µM] with SN12C renal; 36% [6.25 µM] with UO-31 renal; 35.4% [6.25 µM] in the test on TK-10 renal; 27.2% [6.25 µM] with ACHN renal. The growth with CAKI-1 renal was 37.7% [6.25 µM]; with A498 renal it was 9.92% [6.25 µM] (active); with CCRF-CEM leukemia, 17.6% [6.25 µM]; in the test with MOLT-4 leukemia, 10.4% [6.25 µM]; in the test with RPMI-8226 leukemia, 11% [6.25 µM]; with OVCAR-8 ovarian it was 14.7% [6.25 µM]. Further, the growth with OVCAR-5 ovarian is 51.6% [6.25 µM]; in the test with OVCAR-4 ovarian, 18.7% [6.25 µM]; with SK-OV-3 ovarian it was 28.6% [6.25 µM]; in the test on IGROV1 ovarian, 34.7% [6.25 µM]; with HS 578T breast, 23.8% [6.25 µM]; in the test on NCI/ADR-RES ovarian it was 79.7% [6.25 µM].
For the molecule `COc1ccc(/C=C/c2c(C(=O)/C=C/c3ccc(F)cc3)c(C)nc3ccccc23)cc1`, the growth in the test on SK-MEL-2 melanoma was 81.3%; in the test with EKVX NSCLC, 63.1%; in the test on SN12C renal, 45.2%; in the test on UO-31 renal it was 45.6%; in the test with TK-10 renal, 110%; with ACHN renal it was 49.2%. Also, the growth with CAKI-1 renal is 54.6%; with A498 renal it was 77.2%; in the test on CCRF-CEM leukemia, 9.18% (active); with MOLT-4 leukemia, 5.98% (active); in the test on RPMI-8226 leukemia it was -8.58% (active); with OVCAR-8 ovarian it was 41.3%. The growth is 50.9% with OVCAR-5 ovarian; 56% in the test on OVCAR-4 ovarian; 75.9% in the test on SK-OV-3 ovarian; 38.8% with IGROV1 ovarian; 37.5% with OVCAR-3 ovarian; 70.5% with HS 578T breast. Further, in the test with NCI/ADR-RES ovarian, the growth is 33.1%.
Regarding `COc1cc2nc(Cl)nc(Nc3ccc(S(=O)(=O)Nc4nccs4)cc3)c2cc1OC`, the growth in the test on SK-MEL-2 melanoma is 102%; in the test with EKVX NSCLC it was 93.9%; with SN12C renal, 95.7%; in the test on UO-31 renal, 85.4%; in the test on TK-10 renal, 119%; with ACHN renal, 88.2%. The growth in the test on CAKI-1 renal was 88.2%; with A498 renal it was 136%; in the test on CCRF-CEM leukemia, 117%; in the test with MOLT-4 leukemia, 99.3%; in the test with RPMI-8226 leukemia, 107%; in the test on OVCAR-8 ovarian it was 97.3%. Further, the growth in the test on OVCAR-5 ovarian was 111%; in the test on OVCAR-4 ovarian it was 103%; in the test with SK-OV-3 ovarian it was 101%; in the test with IGROV1 ovarian it was 107%; in the test with HS 578T breast it was 99.5%; with NCI/ADR-RES ovarian it was 104%.
Consider `CCCCCCCCCCCC(c1ccccc1)[N+](C)(C)C` (stereo not given), for which the growth with SK-MEL-2 melanoma is -19.8% (active); in the test with EKVX NSCLC, 42.7%; in the test with SN12C renal, 9.01% (active); in the test with UO-31 renal it was 80.8%; with TK-10 renal, 1.24% (active); in the test on ACHN renal, 81.9%. Further, the growth with CAKI-1 renal was 102%; in the test on A498 renal it was 55.4%; with CCRF-CEM leukemia it was 16.1%; in the test with MOLT-4 leukemia, 5.29% (active); in the test on RPMI-8226 leukemia, -16.1% (active); in the test on OVCAR-8 ovarian, 19.3%. Moreover, the growth with OVCAR-5 ovarian is 17.3%; in the test with OVCAR-4 ovarian, 9.74% (active); in the test on SK-OV-3 ovarian, 10.3%; in the test on IGROV1 ovarian it was -60.8% (active); in the test with OVCAR-3 ovarian, 18.6%; with NCI/ADR-RES ovarian, 91.7%.
On to `CC1(C)CC(=O)CC2(C1)N=C(N)Nc1nc3ccccc3n12` (stereo not given), for which the growth in the test with SK-MEL-2 melanoma is 100%; with EKVX NSCLC, 102%; with SN12C renal, 100%; with UO-31 renal, 96.6%; in the test with TK-10 renal, 105%; in the test on ACHN renal it was 91.9%. Also, the growth in the test with CAKI-1 renal is 105%; with A498 renal it was 99.7%; in the test with CCRF-CEM leukemia, 93%; in the test with MOLT-4 leukemia it was 82.3%; in the test on RPMI-8226 leukemia, 94.4%; in the test with OVCAR-8 ovarian, 104%. Further, the growth in the test on OVCAR-5 ovarian is 98.7%; in the test on OVCAR-4 ovarian, 91.7%; with SK-OV-3 ovarian, 101%; in the test on IGROV1 ovarian it was 90.5%; in the test on OVCAR-3 ovarian, 111%; with HS 578T breast, 137%. Moreover, the growth with NCI/ADR-RES ovarian was 106%.
On to `COc1cc(C2NC(=O)c3ccccc3N2)ccc1OCCCCCOc1c(OC)cc(C2=NOC(c3cc(OC)c(OC)c(OC)c3)C2)cc1OC` (stereo not given), for which the growth with SK-MEL-2 melanoma is 76.9%; with EKVX NSCLC, 50.6%; in the test on SN12C renal it was 92.6%; in the test with UO-31 renal, 69.2%; with TK-10 renal, 100%; in the test with ACHN renal, 41.3%. For the same molecule, the growth with CAKI-1 renal is 89.2%; with A498 renal, 99.3%; in the test with CCRF-CEM leukemia, 44.8%; in the test with MOLT-4 leukemia it was 24.6%; in the test on RPMI-8226 leukemia it was -22.2% (active); with OVCAR-8 ovarian, 88.2%. Further, the growth in the test on OVCAR-5 ovarian was 103%; in the test on OVCAR-4 ovarian, 28.8%; in the test with SK-OV-3 ovarian, 93.8%; with IGROV1 ovarian, 15.2%; in the test on HS 578T breast, 102%; in the test on NCI/ADR-RES ovarian it was 65%.
